Read-out in assay [1]: C-C motif chemokine 2 (Homo sapiens) (UniProt P13500)
The experiment in a line: BSK_KF3CT_MCP1: BioMAP Diversity Plus: KF3CT Assay for Monocyte Chemoattractant Protein 1 (MCP1/CCL2) Biomarker Activity (AID 2283073). As to conditions: primary human keratinocytes with fibroblasts; actives raise or lower the signal. The method, boiled down: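 Human keratinocyte–foreskin fibroblast co-culture; MCP-1 measured by ELISA 24 h after dosing. Bidirectional fit vs DMSO; cytotoxicity tracked by SRB total protein in parallel cultures.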

Read-out in assay [2]: Matrix Metallopeptidase 9 (MMP9), MMP9 (gene 4318)
The experiment in a line: BSK_KF3CT_MMP9: BioMAP Diversity Plus: KF3CT Assay for Matrix Metallopeptidase 9 (MMP9) Biomarker Activity (AID 2283074). As to conditions: primary human keratinocytes with fibroblasts; actives raise or lower the signal. The gist of the method:
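ELISA read-out of MMP-9 at 24 h post-dosing in a co-culture of human skin keratinocytes and foreskin fibroblasts. Gain or loss of signal was fitted in both directions against DMSO.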

Read-out in assay [3]: urokinase plasminogen activator (uPA), PLAU (gene 5328)
The experiment in a line: BSK_KF3CT_uPA: BioMAP Diversity Plus: KF3CT Assay for urokinase plasminogen activator (uPA) Biomarker Activity (AID 2283075). As to conditions: primary human keratinocytes with fibroblasts; actives raise or lower the signal. The gist of the method:
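Skin co-culture (keratinocytes + foreskin fibroblasts), human primary; 24 h post-dose; uPA by ELISA; gain/loss fit vs DMSO baseline.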

Read-out in assay [4]: CD40, CD40 (gene 958)
Nature of the assay: BSK_LPS_CD40: BioMAP Diversity Plus: LPS Assay for CD40 Biomarker Activity (AID 2283076). As to conditions: primary human HUVEC with PBMC; actives raise or lower the signal. The gist of the method:
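HUVEC plus PBMC co-culture stimulated with LPS; CD40 quantified by ELISA 24 h after compound dosing. Fitting was bidirectional relative to DMSO. SRB staining of parallel cultures flagged overt cytotoxicity.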

Read-out in assay [5]: E-selectin (Homo sapiens) (UniProt P16581)
Nature of the assay: BSK_LPS_Eselectin: BioMAP Diversity Plus: LPS Assay for Eselectin Biomarker Activity (AID 2283077). As to conditions: primary human HUVEC with PBMC; actives raise or lower the signal. The gist of the method:
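Human umbilical vein endothelial cells co-cultured with PBMC under LPS stimulation; cell-surface E-selectin measured by ELISA 24 h after dosing. Change in either direction versus DMSO, with SRB total-protein staining in parallel cultures for cytotoxicity.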

Read-out in assay [6]: Interleukin-8 (IL8), CXCL8 (gene 3576)
The experiment in a line: BSK_LPS_IL8: BioMAP Diversity Plus: LPS Assay for Interleukin-8 (IL8) Biomarker Activity (AID 2283078). As to conditions: primary human HUVEC with PBMC; actives raise or lower the signal. The gist of the method:
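Human umbilical vein endothelial cells co-cultured with PBMC, LPS-stimulated, exposed to compound for 24 h. IL-8 quantified by ELISA; fitted in both directions against DMSO, with SRB total-protein staining of parallel cultures for cytotoxicity.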

Assay [7] can be described thus: BSK_LPS_SRB: Viability Assessment in the BioMAP Diversity Plus: LPS Assay (AID 2283079).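 Note: total protein by sulforhodamine B absorbance as a cytotoxicity measure; measured one day after compound addition.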 As to conditions: primary human HUVEC with PBMC. The gist of the method: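 Co-culture of human umbilical vein endothelial cells and PBMC, read 24 h after dosing. Total protein by 0.1% SRB staining after 10% TCA fixation, absorbance at 560 nm; bidirectional fit against DMSO.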

Read-out in assay [8]: Interleukin-1 alpha (IL1a), IL1A (gene 3552)
The experiment in a line: BSK_LPS_IL1a: BioMAP Diversity Plus: LPS Assay for Interleukin-1 alpha (IL1a) Biomarker Activity (AID 2283080). As to conditions: primary human HUVEC with PBMC; actives raise or lower the signal. The method, boiled down: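 Human umbilical vein endothelial cells co-cultured with PBMC and stimulated with LPS; IL-1a measured by ELISA 24 h after dosing. Bidirectional fitting against DMSO; cytotoxicity checked by SRB staining in parallel cultures.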

Read-out in assay [9]: Monocyte Chemoattractant Protein-1 (MCP1), CCL2 (gene 6347)
The experiment in a line: BSK_LPS_MCP1: BioMAP Diversity Plus: LPS Assay for Monocyte Chemoattractant Protein-1 (MCP1) Biomarker Activity (AID 2283081). As to conditions: primary human HUVEC with PBMC; actives raise or lower the signal. The method, boiled down:
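Human umbilical vein endothelial cells co-cultured with PBMC, LPS-stimulated; secreted MCP-1 measured by ELISA 24 h after compound addition. Bidirectional curve fitting against DMSO baseline; SRB total-protein staining in parallel cultures for cytotoxicity.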

Assay [10] in a line: BSK_LPS_PGE2: BioMAP Diversity Plus: LPS Assay for Prostaglandin E2 (PGE2) Biomarker Activity (AID 2283082). As to conditions: primary human HUVEC with PBMC; actives raise or lower the signal. The method, boiled down:
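Compounds were added to the LPS co-culture of endothelium and PBMC, and PGE2 was measured by ELISA after 24 h. Responses in either direction were fitted with DMSO as baseline.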

Read-out in assay [11]: Macrophage colony-stimulating factor (MCSF), CSF1 (gene 1435)
The experiment in a line: BSK_LPS_MCSF: BioMAP Diversity Plus: LPS Assay for Macrophage colony-stimulating factor (MCSF) Biomarker Activity (AID 2283083). As to conditions: primary human HUVEC with PBMC; actives raise or lower the signal. The method, boiled down: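 HUVEC–PBMC co-culture, M-CSF measured by ELISA 24 h after chemical dosing. Fitted in both directions relative to DMSO as negative control; overt cytotoxicity assessed by SRB total-protein staining in parallel cultures.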

Read-out in assay [12]: Tissue Factor, F3 (gene 2152)
Nature of the assay: BSK_LPS_TissueFactor: BioMAP Diversity Plus: LPS Assay for Tissue Factor Biomarker Activity (AID 2283084). As to conditions: primary human HUVEC with PBMC; actives raise or lower the signal. The method, boiled down: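 Human umbilical vein endothelial cells co-cultured with PBMC were dosed with compound. Cell-surface CD142 was measured by ELISA 24 h later. Activity was fitted bidirectionally against DMSO, with SRB total-protein staining in parallel cultures for cytotoxicity.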

Read-out in assay [13]: Tumor necrosis factor (Homo sapiens) (UniProt P01375)
Nature of the assay: BSK_LPS_TNFa: BioMAP Diversity Plus: LPS Assay for Tumour Necrosis Factor alpha (TNFa) Biomarker Activity (AID 2283085). As to conditions: primary human HUVEC with PBMC; actives raise or lower the signal. The gist of the method:
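Cells (umbilical vein endothelium plus peripheral blood mononuclear cells) were dosed with chemical, incubated 24 h, then TNFa was quantified by ELISA; values derive from bidirectional fitting with DMSO as baseline.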

Read-out in assay [14]: Vascular cell adhesion molecule 1 (VCAM1), VCAM1 (gene 7412)
Nature of the assay: BSK_LPS_VCAM1: BioMAP Diversity Plus: LPS Assay for Vascular cell adhesion molecule 1 (VCAM1) Biomarker Activity (AID 2283086). As to conditions: primary human HUVEC with PBMC; actives raise or lower the signal. The gist of the method:
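Cells are dosed in an LPS-stimulated endothelial/mononuclear co-culture and, after 24 h, VCAM-1 is quantified by ELISA. Activity in either direction is fitted relative to the DMSO negative control.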

Read-out in assay [15]: CD40, CD40 (gene 958)
The experiment in a line: BSK_SAg_CD40: BioMAP Diversity Plus: SAg Assay for CD40 Biomarker Activity (AID 2283088). As to conditions: primary human HUVEC with PBMC; actives raise or lower the signal. The gist of the method: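 HUVEC plus PBMC co-culture, superantigen-activated, with CD40 read by ELISA 24 h after dosing. Curves fitted in both directions against DMSO. Overt cytotoxicity checked by parallel SRB total-protein staining.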

Read-out in the next assay: CD69, CD69 (gene 969)
Nature of the assay: BSK_SAg_CD69: BioMAP Diversity Plus: SAg Assay for CD69 Biomarker Activity (AID 2283089). As to conditions: primary human HUVEC with PBMC; actives raise or lower the signal. The gist of the method: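 Values derive from bidirectional fitting relative to DMSO vehicle. Cells: umbilical vein endothelium plus peripheral blood mononuclear cells, treated 24 h before fluorescent ELISA for CD69.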

Read-out in assay [16]: Monocyte Chemoattractant Protein-1 (MCP1), CCL2 (gene 6347)
Nature of the assay: BSK_SAg_MCP1: BioMAP Diversity Plus: SAg Assay for Monocyte Chemoattractant Protein-1 (MCP1) Biomarker Activity (AID 2283090). As to conditions: primary human HUVEC with PBMC; actives raise or lower the signal. The gist of the method: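 Values derive from bidirectional fitting of ELISA-measured MCP1 against DMSO controls. Readings were taken 24 h after dosing human vascular endothelial cells co-cultured with peripheral blood mononuclear cells under superantigen stimulation.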

Read-out in assay [17]: E-selectin (Homo sapiens) (UniProt P16581)
Nature of the assay: BSK_SAg_Eselectin: BioMAP Diversity Plus: SAg Assay for Eselectin Biomarker Activity (AID 2283091). As to conditions: primary human HUVEC with PBMC; actives raise or lower the signal. The method, boiled down: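 Human umbilical vein endothelial cells co-cultured with peripheral blood mononuclear cells, SAg system. E-selectin is measured by ELISA 24 h after dosing and fitted bidirectionally against DMSO. Cytotoxicity is checked by SRB staining of parallel cultures.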

Read-out in assay [18]: Transforming growth factor beta 1 (TGFb1), TGFB1 (gene 7040)
The experiment in a line: BSK_KF3CT_TGFb1: BioMAP Diversity Plus: KF3CT Assay for Transforming growth factor beta 1 (TGFb1) Biomarker Activity (AID 2283072). As to conditions: primary human keratinocytes with fibroblasts; actives raise or lower the signal. The gist of the method:
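KF3CT co-culture (keratinocytes + fibroblasts), 24 h exposure → TGF-b1 ELISA → bidirectional fit, DMSO = baseline. Parallel SRB total-protein staining (0.1% SRB, 10% TCA fixation, 560 nm) for cytotoxicity.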

Where a structure was tested more than once in an assay, its records may differ in their call. The source made the active and inactive calls. Rule for the calls: active = hit-call score of the fitted dose curve at least 0.9, where 1 is the maximum; inactive = score below 0.9.

For six compounds, outcome and AC50 results are on record in PubChem BioAssay (EPA / NIEHS).

Broadly, the AC50 is the concentration at which the activity in the assay is half-maximal.

Chain of Tumor necrosis factor (Homo sapiens) (P01375 whole entry, looked up): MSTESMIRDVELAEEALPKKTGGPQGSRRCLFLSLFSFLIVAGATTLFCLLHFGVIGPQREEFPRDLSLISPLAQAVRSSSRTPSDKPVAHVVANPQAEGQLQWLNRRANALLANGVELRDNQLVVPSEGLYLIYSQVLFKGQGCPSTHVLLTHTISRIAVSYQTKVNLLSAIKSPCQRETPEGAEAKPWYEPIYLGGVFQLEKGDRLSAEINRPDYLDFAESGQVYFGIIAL
Chain of E-selectin (Homo sapiens) (P16581 whole entry, looked up): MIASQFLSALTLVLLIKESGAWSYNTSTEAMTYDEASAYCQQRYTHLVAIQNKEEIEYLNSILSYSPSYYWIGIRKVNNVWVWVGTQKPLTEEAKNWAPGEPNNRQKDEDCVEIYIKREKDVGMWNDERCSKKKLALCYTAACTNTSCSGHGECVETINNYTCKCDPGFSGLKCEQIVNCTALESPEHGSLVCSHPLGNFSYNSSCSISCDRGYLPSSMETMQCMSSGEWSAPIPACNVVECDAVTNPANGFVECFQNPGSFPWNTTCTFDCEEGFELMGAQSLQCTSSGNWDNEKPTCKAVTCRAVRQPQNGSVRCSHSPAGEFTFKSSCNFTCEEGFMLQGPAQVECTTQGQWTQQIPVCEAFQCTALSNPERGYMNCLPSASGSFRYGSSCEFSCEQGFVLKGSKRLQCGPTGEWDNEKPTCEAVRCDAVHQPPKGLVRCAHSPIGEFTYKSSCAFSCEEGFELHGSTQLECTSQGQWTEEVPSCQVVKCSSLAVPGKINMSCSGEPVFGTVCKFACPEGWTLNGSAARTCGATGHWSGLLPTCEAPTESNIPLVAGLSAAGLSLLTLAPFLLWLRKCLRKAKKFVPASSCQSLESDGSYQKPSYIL

As for `CCCCN(CCO)CCO`, the outcome in assay [1] is “inactive”; in assay [2], “inactive”; in assay [3] it was “inactive”; with CD40, CD40 (gene 958) [4] it was “inactive”; in assay [5] it was “inactive”; in assay [6] it was “inactive”. Further, the result in [7], in [8], in assay [9], in assay [10], in assay [11] and in assay [12] was inactive. Moreover, the outcome in [13] is “inactive”; in [14], “inactive”; with CD40, CD40 (gene 958) [15], “inactive”; with CD69, CD69 (gene 969), “inactive”; in assay [16], “inactive”; in assay [17], “inactive”. The AC50 in assay [3] was 14.9 µM (active).
Take `CC(C)(C)c1cccc(O)c1`: the outcome in [18] was “inactive”; in assay [1], “inactive”; in [2], “inactive”; in [3], “inactive”; with CD40, CD40 (gene 958) [4], “inactive”; in assay [5], “inactive”. The result in assay [6], in assay [7], in [8], in assay [9], in [10] and in assay [11] was inactive. In addition, the outcome in assay [12] is “inactive”; in assay [13], “inactive”; in assay [14] it was “inactive”; with CD40, CD40 (gene 958) [15], “inactive”; in the assay with CD69, CD69 (gene 969) it was “inactive”; in assay [16], “inactive”. Besides, the result in assay [17] was inactive.
As for `CC(=O)c1ccc(C)cc1`, the outcome is “inactive” in [1]; “inactive” in assay [2]; “inactive” in [3]; “inactive” in the assay with CD40, CD40 (gene 958) [4]; “inactive” in [5]; “inactive” in assay [6]. Besides, the result in assay [7], in assay [8], in [9], in [10], in assay [11] and in assay [12] was inactive. Also, the outcome in [13] was “inactive”; in assay [14], “inactive”; in the assay with CD40, CD40 (gene 958) [15], “inactive”; in the assay with CD69, CD69 (gene 969), “inactive”; in assay [16], “inactive”; in [17], “inactive”.
On to `CC(C)(CO)CO`, for which the outcome in [1] is “inactive”; in assay [2], “inactive”; in [3] it was “inactive”; with CD40, CD40 (gene 958) [4] it was “inactive”; in assay [5] it was “inactive”; in assay [6], “inactive”. In addition, the outcome in assay [7], in assay [8], in [9], in assay [10], in assay [11] and in assay [12] was inactive. Further, the outcome in assay [13] is “inactive”; in assay [14], “inactive”; with CD40, CD40 (gene 958) [15], “inactive”; with CD69, CD69 (gene 969) it was “inactive”; in [16], “inactive”; in assay [17], “inactive”.
Turning to `CC(C)CCCC(C)(C)O`, the outcome is “inactive” in assay [1]; “inactive” in assay [2]; “inactive” in assay [3]; “inactive” in the assay with CD40, CD40 (gene 958) [4]; “inactive” in assay [5]; “inactive” in assay [6]. Besides, the result in [7], in [8], in assay [9], in assay [10], in assay [11] and in [12] was inactive. The outcome in [13] was “inactive”; in [14] it was “inactive”; with CD40, CD40 (gene 958) [15] it was “inactive”; in the assay with CD69, CD69 (gene 969), “inactive”; in [16] it was “inactive”; in assay [17], “inactive”.
For `C=C(C)C(N)=O`, the outcome in [18] is “inactive”; in assay [1], “inactive”; in assay [2], “inactive”; in [3], “inactive”; with CD40, CD40 (gene 958) [4], “inactive”; in [5], “inactive”. For the same compound, the outcome in assay [6], in [7], in assay [8], in assay [9], in assay [10] and in [11] was inactive. The outcome is “inactive” in assay [12]; “inactive” in assay [13]; “inactive” in assay [14]; “inactive” with CD40, CD40 (gene 958) [15]; “inactive” in the assay with CD69, CD69 (gene 969); “inactive” in assay [16]. The result in assay [17] was inactive.
